Here are results for 29 molecules from ChEMBL document CHEMBL3988442, “University of Dundee, Small-Polar-MMV Screening Library” (2021).

This test concerns the target T1, Methionyl-tRNA synthetase, putative (Leishmania donovani (strain BPK282A1)) (UniProt E9BF75).
T1 sequence (whole entry): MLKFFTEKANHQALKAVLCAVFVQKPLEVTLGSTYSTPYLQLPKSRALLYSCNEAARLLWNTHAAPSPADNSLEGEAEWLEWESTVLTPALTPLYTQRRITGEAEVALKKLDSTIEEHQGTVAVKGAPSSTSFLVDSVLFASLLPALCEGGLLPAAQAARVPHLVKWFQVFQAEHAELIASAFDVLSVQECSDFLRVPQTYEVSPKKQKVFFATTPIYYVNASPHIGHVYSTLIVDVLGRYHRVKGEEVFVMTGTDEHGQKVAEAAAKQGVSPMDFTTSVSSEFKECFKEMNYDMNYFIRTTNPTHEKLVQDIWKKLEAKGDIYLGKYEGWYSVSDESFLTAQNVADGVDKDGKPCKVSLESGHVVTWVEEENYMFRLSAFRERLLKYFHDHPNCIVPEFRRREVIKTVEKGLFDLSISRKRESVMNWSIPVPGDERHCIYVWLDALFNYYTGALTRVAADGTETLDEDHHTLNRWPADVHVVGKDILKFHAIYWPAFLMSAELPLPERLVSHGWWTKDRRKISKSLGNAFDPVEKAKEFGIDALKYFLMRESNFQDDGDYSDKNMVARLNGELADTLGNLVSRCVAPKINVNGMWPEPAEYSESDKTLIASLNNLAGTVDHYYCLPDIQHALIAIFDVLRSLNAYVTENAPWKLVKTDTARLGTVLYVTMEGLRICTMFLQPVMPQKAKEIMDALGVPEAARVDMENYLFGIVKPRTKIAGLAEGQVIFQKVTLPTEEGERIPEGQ
The experiment in a line: Leishmania donovani Methionine tRNA synthetase (LdMetRS):v7. Dose response assay. The class given is functional. Also noted: conc 80 nM, time 150 minutes.

Each structure is given as a SMILES string. Some results are limits rather than exact numbers.

Take `Fc1ccc(CN2CCC(F)(F)C3(CCN(c4cnccn4)C3)C2)cc1` (stereo not drawn): the PXC50 is, setting by setting: (MAX_EFFECT 10.88435374) less than 4; (MAX_EFFECT 11.21495327) less than 4.

For `Cc1ccc(N2CCC3(CN(Cc4ccncc4)CCC3(F)F)C2)nn1` (stereo not drawn), the PXC50 (MAX_EFFECT 9.977324263) is less than 4 and the PXC50 (MAX_EFFECT 11.58878505) is less than 4.

As to `CCNc1cc(-c2ccccn2)nc(Nc2ccc(OC)cc2)n1`, the PXC50 is less than 4 (MAX_EFFECT 22.3255814) and less than 4 (MAX_EFFECT 23.54312354).

As to `CS(=O)(=O)N1CCN(c2ccc3ccc(C(=O)NCCN4CCOCC4)cn23)CC1`, the PXC50 (BOTTOM 1.032447983, HILLSLOPE 3.01577023, MAX_EFFECT 61.72248804, TOP 62.04525005) is 4.88 and the PXC50 (BOTTOM -0.949038422, HILLSLOPE 2.220287811, MAX_EFFECT 68.73857404, TOP 70.86130279) is 4.83.

For the molecule `CNC(=O)CNc1nc(CN2CCCCC2)nc2sc3c(c12)CCC3`, the PXC50 runs as follows: (MAX_EFFECT 7.304785894) less than 4; (MAX_EFFECT 12.46819338) less than 4.

Consider `Cc1nc(N2CCC(O)CC2)c2c(-c3cccs3)csc2n1`, for which the PXC50 by setting is: (MAX_EFFECT 8.905852417) less than 4; (MAX_EFFECT 9.319899244) less than 4.

For the molecule `COc1cc2ccc(N3CCN(S(C)(=O)=O)CC3)n2cc1C(=O)NC1CCCC1`, the PXC50 is, setting by setting: (BOTTOM 1.185639049, HILLSLOPE 1.624291099, MAX_EFFECT 57.89473684, TOP 63.90970976) 4.71; (BOTTOM -1.038445777, HILLSLOPE 1.129445656, MAX_EFFECT 51.04166667, TOP 100.0) 4.35.

As to `Cc1nc(NCCS(N)(=O)=O)c2c(-c3ccccc3)csc2n1`, the PXC50 reads like this: (MAX_EFFECT 6.870229008) less than 4; (MAX_EFFECT 12.34256927) less than 4.

`Cc1nc(N[C@H](C(=O)O)C(C)C)c2c3c(sc2n1)CCCC3`: the PXC50 was less than 4 (MAX_EFFECT 7.978723404) and less than 4 (MAX_EFFECT 8.29015544).

Take `CC(C)C[C@H](N)COc1ccc(Cl)cc1-c1ccno1`: the PXC50 runs as follows: (MAX_EFFECT 6.832298137) less than 4; (MAX_EFFECT 8.742004264) less than 4.

As for `Cn1ccnc1CN1CCC(F)(F)C2(CCN(c3cccnc3)C2)C1` (stereo not drawn), the PXC50 was less than 4 (MAX_EFFECT 9.719626168) and less than 4 (MAX_EFFECT 11.33786848).

With `COCCNc1nc(N2CCCC2)nc2sc3c(c12)CCCC3`, the PXC50 reads like this: (MAX_EFFECT 20.83333333) less than 4; (MAX_EFFECT 36.40350877) less than 4.

As to `CN(C)C(=O)CNC(=O)c1ccc2ccc(N(C)CC3CC3)n2c1`, the PXC50 by setting is: (MAX_EFFECT 21.76870748) less than 4; (MAX_EFFECT 29.90654206) less than 4.

As to `Cc1sc2nc(CCN)nc(N3CCC(N4CCCC4)CC3)c2c1C`, the PXC50 was less than 4 (MAX_EFFECT 14.62140992) and less than 4 (MAX_EFFECT 16.44908616).

Consider `FC(F)(F)c1nc(N2CCOCC2)nc2c1CCCCC2`, for which the PXC50 is less than 4 (MAX_EFFECT 7.808564232) and less than 4 (MAX_EFFECT 8.396946565).

For the molecule `Cc1cc2c(N3CCOCC3)nc(-c3cccnc3)nc2s1`, the PXC50 is, setting by setting: (MAX_EFFECT 2.18579235) less than 4; (MAX_EFFECT 5.347593583) less than 4.

For the molecule `Nc1noc2ccc(-c3cnc4ccc(Cl)nn34)cc12`, the PXC50 is, setting by setting: (MAX_EFFECT 1.526717557) less than 4; (MAX_EFFECT 4.824561404) less than 4.

Consider `Cc1ccc(N2CCC3(CN(Cc4cccs4)CCC3(F)F)C2)nn1` (stereo not drawn), for which the PXC50 reads like this: (MAX_EFFECT 4.988662132) less than 4; (MAX_EFFECT 10.8411215) less than 4.

As to `Nc1nc(CSc2nnc[nH]2)nc2sc3c(c12)CCCC3`, the PXC50 was less than 4 (MAX_EFFECT 21.33333333) and less than 4 (MAX_EFFECT 26.98412698).

Regarding `FC1(F)CCN(Cc2ccncc2)CC12CCN(c1cnccn1)C2` (stereo not drawn), the PXC50 reads like this: (MAX_EFFECT 2.721088435) less than 4; (MAX_EFFECT 15.70093458) less than 4.

`O=C(c1ccccc1)C1CCN(c2cncc(-n3cccn3)n2)CC1` came in with a PXC50 (MAX_EFFECT 17.57719715) of less than 4 and a PXC50 (MAX_EFFECT 27.64084507) of less than 4.

Consider `Cn1cc(CN2CCC(F)(F)C3(CCN(c4cccc(F)c4)C3)C2)cn1` (stereo not drawn), for which the PXC50 (MAX_EFFECT 7.256235828) was less than 4 and the PXC50 (MAX_EFFECT 17.57009346) was less than 4.

As for `CCNc1cc(-c2ccccn2)nc(Nc2ccc(F)c(Cl)c2)n1`, the PXC50 is less than 4 (MAX_EFFECT 18.84057971) and less than 4 (MAX_EFFECT 22.81449893).

With `O=C(O)C1CCCN1c1nc(-c2ccc(Cl)c(Cl)c2)cc(C(F)(F)F)n1` (stereo not drawn), the PXC50 is less than 4 (MAX_EFFECT 9.660574413) and less than 4 (MAX_EFFECT 10.44386423).

Regarding `CS(=O)(=O)N1CCN(c2ccc3ccc(C(=O)NC4CCOCC4)cn23)CC1`, the PXC50 is 4.8 (BOTTOM 2.519402955, HILLSLOPE 2.221498876, MAX_EFFECT 53.88127854, TOP 54.22998304) and 4.78 (BOTTOM -4.408166057, HILLSLOPE 3.645653811, MAX_EFFECT 56.79245283, TOP 54.33837105).

`CS(=O)(=O)N1CCN(c2ccc3ccc(C(=O)N4CCCCO4)cn23)CC1`: the PXC50 runs as follows: (BOTTOM 3.408302262, HILLSLOPE 2.699207266, MAX_EFFECT 56.14035088, TOP 100.0) 4.33; (BOTTOM -1.088314762, HILLSLOPE 0.901802249, MAX_EFFECT 54.6875, TOP 100.0) 4.49.

For `CS(=O)(=O)N1CCN(c2ccc3ccc(C(=O)NCCn4cccn4)cn23)CC1`, the PXC50 was 4.95 (BOTTOM 1.569537618, HILLSLOPE 2.334941078, MAX_EFFECT 65.07177033, TOP 65.29640188) and 4.79 (BOTTOM 7.030389685, HILLSLOPE 2.531896239, MAX_EFFECT 68.73857404, TOP 69.44063033).

Regarding `CCN(CC)c1ccc2ccc(C(=O)NC3CCCC3)cn12`, the PXC50 was less than 4 (MAX_EFFECT 33.58778626) and less than 4 (MAX_EFFECT 39.03508772).

Take `CCNC(=O)C1CCCN(c2nc(C)nc3sc4c(c23)CCC4)C1` (stereo not drawn): the PXC50 is, setting by setting: (MAX_EFFECT 7.25388601) less than 4; (MAX_EFFECT 9.574468085) less than 4.
